The structures appear in SMILES notation.

The target of experiment [1] is Sphingosine kinase 1 (Homo sapiens) (UniProt Q9NYA1). Conditions: at 1 µM.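 Further: mean SPHK1 inhibition value reported from the GSK PKIS kinase panel screen.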
The target in experiment [2] is T1, Sphingosine kinase 2 (Homo sapiens) (UniProt Q9NRA0).
T1 sequence (whole entry): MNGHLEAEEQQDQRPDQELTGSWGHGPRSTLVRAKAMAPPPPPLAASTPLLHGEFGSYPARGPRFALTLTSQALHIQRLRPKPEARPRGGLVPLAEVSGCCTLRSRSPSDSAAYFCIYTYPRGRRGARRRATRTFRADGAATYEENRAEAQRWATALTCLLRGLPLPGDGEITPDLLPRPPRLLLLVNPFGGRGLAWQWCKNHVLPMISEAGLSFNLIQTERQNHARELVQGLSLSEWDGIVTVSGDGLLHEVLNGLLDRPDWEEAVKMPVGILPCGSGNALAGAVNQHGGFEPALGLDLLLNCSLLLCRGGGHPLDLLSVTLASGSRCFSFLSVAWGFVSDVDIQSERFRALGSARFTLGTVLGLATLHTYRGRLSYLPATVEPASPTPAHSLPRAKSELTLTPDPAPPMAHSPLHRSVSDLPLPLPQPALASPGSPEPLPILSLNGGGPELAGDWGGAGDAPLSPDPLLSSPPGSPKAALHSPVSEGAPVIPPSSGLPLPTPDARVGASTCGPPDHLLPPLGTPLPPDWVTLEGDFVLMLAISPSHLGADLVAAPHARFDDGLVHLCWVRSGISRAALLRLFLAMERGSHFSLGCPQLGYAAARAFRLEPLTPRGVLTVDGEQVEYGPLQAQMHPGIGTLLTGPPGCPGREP
Conditions: at 0.1 µM.

The target in experiment [3] is T1, Sphingosine kinase 2 (Homo sapiens). Conditions: at 1 µM.
In experiment [4] the target is Casein kinase II subunit alpha (Homo sapiens) (UniProt P68400). Conditions: at 0.1 µM.
Casein kinase II subunit alpha (Homo sapiens), sequence (P68400 whole entry, looked up): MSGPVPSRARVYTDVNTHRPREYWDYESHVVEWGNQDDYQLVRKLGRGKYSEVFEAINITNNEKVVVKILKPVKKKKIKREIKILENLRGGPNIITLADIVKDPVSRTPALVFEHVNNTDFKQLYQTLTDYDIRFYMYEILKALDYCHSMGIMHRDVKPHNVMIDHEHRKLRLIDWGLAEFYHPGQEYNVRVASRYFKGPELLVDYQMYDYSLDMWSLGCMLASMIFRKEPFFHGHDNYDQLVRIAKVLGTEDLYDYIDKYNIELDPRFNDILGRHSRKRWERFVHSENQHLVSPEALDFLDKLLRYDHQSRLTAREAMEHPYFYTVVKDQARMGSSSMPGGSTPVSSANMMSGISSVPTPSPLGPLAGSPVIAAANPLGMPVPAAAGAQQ
Experiment [5] has the same target. Conditions: at 1 µM.
Experiment [6] addresses T2, Inhibitor of nuclear factor kappa-B kinase subunit alpha (Homo sapiens) (UniProt O15111).
T2 sequence (whole entry): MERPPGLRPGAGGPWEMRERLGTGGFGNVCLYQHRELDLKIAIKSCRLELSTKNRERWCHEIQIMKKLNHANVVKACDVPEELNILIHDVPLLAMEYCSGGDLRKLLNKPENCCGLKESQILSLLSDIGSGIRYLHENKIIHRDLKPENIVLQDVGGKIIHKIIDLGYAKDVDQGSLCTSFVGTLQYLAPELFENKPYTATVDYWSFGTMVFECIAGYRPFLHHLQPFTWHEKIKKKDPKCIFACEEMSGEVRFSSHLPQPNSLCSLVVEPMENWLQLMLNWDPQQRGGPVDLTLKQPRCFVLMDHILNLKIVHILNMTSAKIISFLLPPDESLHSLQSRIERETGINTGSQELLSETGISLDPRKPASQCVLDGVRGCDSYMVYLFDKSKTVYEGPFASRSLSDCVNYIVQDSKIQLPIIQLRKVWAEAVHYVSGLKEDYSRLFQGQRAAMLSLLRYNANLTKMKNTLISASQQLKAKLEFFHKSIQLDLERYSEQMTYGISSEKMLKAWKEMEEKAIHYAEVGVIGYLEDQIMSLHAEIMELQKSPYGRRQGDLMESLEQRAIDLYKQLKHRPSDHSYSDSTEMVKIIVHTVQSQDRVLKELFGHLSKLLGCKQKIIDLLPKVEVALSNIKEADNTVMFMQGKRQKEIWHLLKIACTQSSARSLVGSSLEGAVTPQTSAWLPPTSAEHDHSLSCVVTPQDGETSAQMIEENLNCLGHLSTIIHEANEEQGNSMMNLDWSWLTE
Conditions: at 0.1 µM.

For experiment [7], the target named is T2, Inhibitor of nuclear factor kappa-B kinase subunit alpha (Homo sapiens). Conditions: at 1 µM.
The target of experiment [8] is T3, Inhibitor of nuclear factor kappa-B kinase subunit beta (Homo sapiens) (UniProt O14920).
T3 sequence (whole entry): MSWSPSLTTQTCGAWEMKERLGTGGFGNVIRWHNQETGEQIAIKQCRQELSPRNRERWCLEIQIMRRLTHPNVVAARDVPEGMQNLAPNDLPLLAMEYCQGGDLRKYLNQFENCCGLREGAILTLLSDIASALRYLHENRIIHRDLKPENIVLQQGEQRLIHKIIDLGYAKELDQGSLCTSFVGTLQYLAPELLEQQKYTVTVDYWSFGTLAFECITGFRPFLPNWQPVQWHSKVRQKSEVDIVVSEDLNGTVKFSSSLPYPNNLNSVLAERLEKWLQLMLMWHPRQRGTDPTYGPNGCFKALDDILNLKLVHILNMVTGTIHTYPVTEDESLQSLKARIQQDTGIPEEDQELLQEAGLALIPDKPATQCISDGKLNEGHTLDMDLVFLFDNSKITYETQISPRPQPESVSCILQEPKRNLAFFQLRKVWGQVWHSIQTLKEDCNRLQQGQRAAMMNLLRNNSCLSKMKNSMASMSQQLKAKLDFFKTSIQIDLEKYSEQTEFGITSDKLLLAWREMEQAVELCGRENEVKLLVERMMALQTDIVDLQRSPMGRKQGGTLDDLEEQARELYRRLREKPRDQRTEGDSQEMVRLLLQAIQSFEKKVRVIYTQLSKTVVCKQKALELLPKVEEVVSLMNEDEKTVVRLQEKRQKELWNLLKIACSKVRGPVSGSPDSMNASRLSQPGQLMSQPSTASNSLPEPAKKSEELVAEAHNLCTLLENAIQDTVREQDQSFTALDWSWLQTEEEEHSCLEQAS
Conditions: at 0.1 µM.

In experiment [9] the target is T3, Inhibitor of nuclear factor kappa-B kinase subunit beta (Homo sapiens). Conditions: at 1 µM.
Experiment [10] has as its target T4, Inhibitor of nuclear factor kappa-B kinase subunit epsilon (Homo sapiens) (UniProt Q14164).
T4 sequence (whole entry): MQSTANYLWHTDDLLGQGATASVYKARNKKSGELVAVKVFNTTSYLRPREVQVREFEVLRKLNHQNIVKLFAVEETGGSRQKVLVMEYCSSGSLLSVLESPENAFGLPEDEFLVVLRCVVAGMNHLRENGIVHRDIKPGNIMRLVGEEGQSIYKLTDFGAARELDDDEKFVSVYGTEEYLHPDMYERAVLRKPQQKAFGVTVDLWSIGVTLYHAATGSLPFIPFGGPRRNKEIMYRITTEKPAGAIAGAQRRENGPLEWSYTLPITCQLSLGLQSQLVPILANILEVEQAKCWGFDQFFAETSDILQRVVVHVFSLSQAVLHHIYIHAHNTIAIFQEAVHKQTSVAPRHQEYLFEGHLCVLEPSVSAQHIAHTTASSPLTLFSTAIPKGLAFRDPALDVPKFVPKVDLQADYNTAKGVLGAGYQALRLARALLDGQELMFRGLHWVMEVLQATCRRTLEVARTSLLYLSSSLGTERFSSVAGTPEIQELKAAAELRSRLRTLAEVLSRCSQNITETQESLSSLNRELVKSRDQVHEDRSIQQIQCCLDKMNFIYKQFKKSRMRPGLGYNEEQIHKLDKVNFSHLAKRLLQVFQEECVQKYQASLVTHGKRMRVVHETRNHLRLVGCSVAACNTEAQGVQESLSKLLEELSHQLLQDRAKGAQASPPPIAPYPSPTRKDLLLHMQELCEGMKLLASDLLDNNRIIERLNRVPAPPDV
Conditions: at 0.1 µM.

The target of experiment [11] is T4, Inhibitor of nuclear factor kappa-B kinase subunit epsilon (Homo sapiens). Conditions: at 1 µM.
Experiment [12] addresses T5, Serine/threonine-protein kinase Nek1 (Homo sapiens) (UniProt Q96PY6).
T5 sequence (whole entry): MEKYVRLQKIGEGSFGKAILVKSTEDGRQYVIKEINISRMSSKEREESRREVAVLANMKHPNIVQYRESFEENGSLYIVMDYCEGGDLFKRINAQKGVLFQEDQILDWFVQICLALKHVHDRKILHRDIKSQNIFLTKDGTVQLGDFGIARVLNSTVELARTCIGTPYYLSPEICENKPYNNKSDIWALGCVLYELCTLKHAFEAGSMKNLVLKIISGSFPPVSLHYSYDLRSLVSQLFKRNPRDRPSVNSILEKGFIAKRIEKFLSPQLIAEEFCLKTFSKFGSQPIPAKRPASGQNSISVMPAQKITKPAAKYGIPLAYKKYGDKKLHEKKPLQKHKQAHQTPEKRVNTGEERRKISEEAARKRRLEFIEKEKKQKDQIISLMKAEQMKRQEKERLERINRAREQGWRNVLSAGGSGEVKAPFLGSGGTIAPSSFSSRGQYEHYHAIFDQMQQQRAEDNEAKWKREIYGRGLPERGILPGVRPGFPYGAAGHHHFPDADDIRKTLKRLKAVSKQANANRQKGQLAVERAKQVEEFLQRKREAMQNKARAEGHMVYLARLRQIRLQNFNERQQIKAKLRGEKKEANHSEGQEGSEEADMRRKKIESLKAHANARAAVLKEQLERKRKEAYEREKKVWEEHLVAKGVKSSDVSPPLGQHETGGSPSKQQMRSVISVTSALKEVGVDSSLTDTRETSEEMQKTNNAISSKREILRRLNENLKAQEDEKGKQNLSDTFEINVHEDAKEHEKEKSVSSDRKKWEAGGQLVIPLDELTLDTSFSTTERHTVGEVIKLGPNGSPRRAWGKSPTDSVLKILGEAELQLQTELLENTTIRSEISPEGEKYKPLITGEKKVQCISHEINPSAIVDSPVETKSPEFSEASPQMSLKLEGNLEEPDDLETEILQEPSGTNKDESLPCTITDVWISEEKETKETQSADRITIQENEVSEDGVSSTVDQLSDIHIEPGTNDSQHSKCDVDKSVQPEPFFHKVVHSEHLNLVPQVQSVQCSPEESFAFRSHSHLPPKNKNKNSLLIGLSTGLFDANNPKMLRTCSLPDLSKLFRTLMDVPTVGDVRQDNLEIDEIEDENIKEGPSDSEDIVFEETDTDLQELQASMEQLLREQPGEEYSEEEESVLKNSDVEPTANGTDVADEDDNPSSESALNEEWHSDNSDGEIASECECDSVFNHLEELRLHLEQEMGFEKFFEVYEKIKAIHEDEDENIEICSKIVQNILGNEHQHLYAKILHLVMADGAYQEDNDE
Conditions: at 0.1 µM.

For experiment [13], the target named is T5, Serine/threonine-protein kinase Nek1 (Homo sapiens). Conditions: at 1 µM.
Experiment [14] concerns the target T6, Serine/threonine-protein kinase Nek2 (Homo sapiens) (UniProt P51955).
T6 sequence (whole entry): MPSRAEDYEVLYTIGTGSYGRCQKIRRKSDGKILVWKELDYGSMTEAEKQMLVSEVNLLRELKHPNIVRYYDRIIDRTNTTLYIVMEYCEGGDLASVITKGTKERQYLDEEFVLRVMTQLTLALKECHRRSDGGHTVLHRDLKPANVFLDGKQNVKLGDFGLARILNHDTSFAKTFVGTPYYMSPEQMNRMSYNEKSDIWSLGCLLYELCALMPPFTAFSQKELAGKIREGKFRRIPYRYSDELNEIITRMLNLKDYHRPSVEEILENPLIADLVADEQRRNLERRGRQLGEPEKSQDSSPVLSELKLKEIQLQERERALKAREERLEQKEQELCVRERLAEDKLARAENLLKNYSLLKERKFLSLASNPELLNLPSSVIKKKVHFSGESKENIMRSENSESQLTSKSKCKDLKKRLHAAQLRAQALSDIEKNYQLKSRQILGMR
Conditions: at 0.1 µM.

Experiment [15] has as its target T6, Serine/threonine-protein kinase Nek2 (Homo sapiens). Conditions: at 1 µM.
For experiment [16], the target named is Serine/threonine-protein kinase Nek6 (Homo sapiens) (UniProt Q9HC98). Conditions: at 0.1 µM.
Serine/threonine-protein kinase Nek6 (Homo sapiens), sequence (Q9HC98 whole entry): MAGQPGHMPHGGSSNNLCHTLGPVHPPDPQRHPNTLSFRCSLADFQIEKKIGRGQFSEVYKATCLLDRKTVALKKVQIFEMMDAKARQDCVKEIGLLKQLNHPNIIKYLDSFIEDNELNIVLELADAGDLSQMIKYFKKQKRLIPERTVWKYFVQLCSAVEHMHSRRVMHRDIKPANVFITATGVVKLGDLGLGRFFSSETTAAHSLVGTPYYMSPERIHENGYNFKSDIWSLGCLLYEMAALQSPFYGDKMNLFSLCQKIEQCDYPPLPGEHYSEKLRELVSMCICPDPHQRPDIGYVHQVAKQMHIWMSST
For experiment [17] the target is unchanged. Conditions: at 1 µM.
For experiment [18], the target named is Serine/threonine-protein kinase Nek7 (Homo sapiens) (UniProt Q8TDX7). Conditions: at 0.1 µM.
Serine/threonine-protein kinase Nek7 (Homo sapiens), sequence (Q8TDX7 whole entry, looked up): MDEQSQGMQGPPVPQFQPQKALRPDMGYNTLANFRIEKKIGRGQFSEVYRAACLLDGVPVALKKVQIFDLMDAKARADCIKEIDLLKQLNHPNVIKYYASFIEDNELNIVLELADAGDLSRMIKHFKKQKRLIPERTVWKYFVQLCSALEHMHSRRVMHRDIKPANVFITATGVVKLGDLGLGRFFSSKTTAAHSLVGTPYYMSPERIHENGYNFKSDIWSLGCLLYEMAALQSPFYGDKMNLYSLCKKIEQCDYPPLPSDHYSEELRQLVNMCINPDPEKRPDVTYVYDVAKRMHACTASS
Experiment [19] has the same target. Conditions: at 1 µM.
In experiment [20] the target is T7, Serine/threonine-protein kinase Nek9 (Homo sapiens) (UniProt Q8TD19).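 Further: reported value is the mean percent inhibition of NEK9.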
T7 sequence (whole entry): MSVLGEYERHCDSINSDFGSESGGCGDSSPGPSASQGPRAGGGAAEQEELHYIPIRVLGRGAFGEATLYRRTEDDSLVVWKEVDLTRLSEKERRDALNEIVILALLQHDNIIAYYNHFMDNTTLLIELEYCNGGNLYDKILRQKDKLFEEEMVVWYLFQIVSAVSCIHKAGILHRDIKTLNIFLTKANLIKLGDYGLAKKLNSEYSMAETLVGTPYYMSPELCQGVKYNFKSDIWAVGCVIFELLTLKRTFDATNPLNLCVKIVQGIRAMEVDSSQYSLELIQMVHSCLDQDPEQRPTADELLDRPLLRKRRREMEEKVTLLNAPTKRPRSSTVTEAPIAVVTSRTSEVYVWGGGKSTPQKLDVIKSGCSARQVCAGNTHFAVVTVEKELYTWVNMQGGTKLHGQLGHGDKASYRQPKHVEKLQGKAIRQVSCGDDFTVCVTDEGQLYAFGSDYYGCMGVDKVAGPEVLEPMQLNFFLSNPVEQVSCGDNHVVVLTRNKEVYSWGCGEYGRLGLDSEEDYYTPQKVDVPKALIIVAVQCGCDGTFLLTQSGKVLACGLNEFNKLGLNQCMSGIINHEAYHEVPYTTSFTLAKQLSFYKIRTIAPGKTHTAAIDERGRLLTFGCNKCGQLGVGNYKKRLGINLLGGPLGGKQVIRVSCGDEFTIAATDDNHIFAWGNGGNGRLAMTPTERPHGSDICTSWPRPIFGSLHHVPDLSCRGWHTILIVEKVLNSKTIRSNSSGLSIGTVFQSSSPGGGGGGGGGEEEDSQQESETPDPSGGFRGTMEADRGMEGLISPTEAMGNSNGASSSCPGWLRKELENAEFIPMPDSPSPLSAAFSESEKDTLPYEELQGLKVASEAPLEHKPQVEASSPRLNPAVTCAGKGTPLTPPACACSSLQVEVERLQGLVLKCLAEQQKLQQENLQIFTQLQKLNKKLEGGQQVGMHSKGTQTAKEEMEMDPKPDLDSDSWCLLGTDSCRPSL
Conditions: at 0.1 µM.

Sphingosine kinase 1 (Homo sapiens), sequence (Q9NYA1 whole entry): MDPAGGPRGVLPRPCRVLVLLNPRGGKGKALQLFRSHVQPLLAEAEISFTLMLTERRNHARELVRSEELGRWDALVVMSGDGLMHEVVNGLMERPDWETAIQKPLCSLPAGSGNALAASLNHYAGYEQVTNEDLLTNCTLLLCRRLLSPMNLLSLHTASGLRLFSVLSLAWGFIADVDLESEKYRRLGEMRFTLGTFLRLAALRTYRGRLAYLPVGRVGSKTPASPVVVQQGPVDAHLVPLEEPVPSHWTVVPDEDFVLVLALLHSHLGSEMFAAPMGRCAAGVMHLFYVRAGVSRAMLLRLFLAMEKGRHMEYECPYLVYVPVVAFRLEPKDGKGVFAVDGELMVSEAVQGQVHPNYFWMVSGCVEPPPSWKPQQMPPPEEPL

`COc1ccc(-c2nn3ncccc3c2-c2ccnc(Nc3ccc(F)c(F)c3)n2)cc1`: the inhibition is -4.19% in experiment [1]; 5.2% in experiment [2]; 0% in experiment [3]; 5.76% in [4]; 10.5% in [5]; 3.55% in experiment [6]. In addition, the inhibition worked out at 8.81% in experiment [7]; 4.66% in [8]; 5.58% in experiment [9]; 9.89% in [10]; 88.2% in experiment [11]; 1.08% in [12]. Besides, the inhibition in experiment [13] came to 2.15%; in [14] it was 3.89%; in experiment [15], 2.89%; in experiment [16], 3.33%; in experiment [17], 5.18%; in experiment [18], 3.7%. The inhibition in [19] came to 4.42%; in [20] it was 7.45%.

Source of the values: ChEMBL document CHEMBL1961873, “Compounds: GSK PKIS; Assays: Nanosyn kinase panel” (2012).
